Source: PubChem BioAssay
GC-A act – GC-A (human) enzyme activation; P16066; HEK293 GC-A cells, cGMP TR-FRET, EC30 ANP; 0% at EC30 ANP, 100% saturating ANP; activation, % at 10 µM; actives 0.14% (n = 370,000); AID 1671463; in the data active means activation above about 40%
ADAM10 inh – ADAM10 inhibition, QFRET primary screen. O14672. recombinant ADAM10, EDANS/DABCYL FRET peptide cleavage, 3 h. inhibition, % at 7 µM. actives 0.62% (n = 370,000);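 active means inhibition above a per-campaign cutoff equal to the mean of compounds falling between control-based bounds plus 3 SD, cut at about 20% in these data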;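 further: 0% = DMSO wells while the 100% control is not disclosed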
GC-B act – GC-B (human) receptor activation. P20594. HEK293-GC-B cells, CNP EC30, cGMP TR-FRET; 0% at EC30 CNP, 100% saturating CNP. activation, % at 10 µM. actives 0.11% (n = 370,000). AID 1920062;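 active means activation at 10 µM reaching about 35% in either raw or pattern-adjusted values, limit read from the data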
ADAM17 inh – inhibitors of human ADAM17; inhibition, % at 6.95 µM; actives 0.83% (n = 370,000); recombinant ADAM17, EDANS/DABCYL FRET peptide cleavage; P78536; AID 720648;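 active means inhibition above the mean of compounds lying between control limits plus 3 SD, set per campaign, cut at about 8.5% in these data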;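 further: 0% = DMSO-only wells as the low control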
ADAM10 ctr – ADAM10 inhibition, counter-screen for ADAM17 exosite hits | shares compounds with ADAM17 inh | recombinant ADAM10, EDANS/DABCYL FRET peptide cleavage, 3 h | inhibition, % at 6.95 µM | actives 47% (n = 2,900) | AID 743256;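 active means mean inhibition over the triplicate runs exceeds the activity threshold set in the earlier primary screen, cut at about 20% in these data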;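 further: 0% = DMSO wells and 100% = marimastat wells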
ADAM17 confirm – human ADAM17 inhibition, confirmation; AID 743257; shares compounds with ADAM17 inh; actives 65% (n = 2,900); inhibition, % at 6.95 µM; recombinant ADAM17, EDANS/DABCYL QFRET peptide cleavage;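 active means mean inhibition across replicates above the hit cutoff set in the primary screen, cut at about 8.5% in these data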;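 further: 0% = DMSO wells and 100% = marimastat wells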
* hit, by the source's call; i = inactive; nt = no result given. Rows were chosen to be rich in hits. Some 1.3% of all compounds tested hit in one or more screens of this group.

SMILES | GC-A act | ADAM10 inh | GC-B act | ADAM17 inh | ADAM10 ctr | ADAM17 confirm
CCN(CC)S(=O)(=O)c1ccc(OC)c(NC(=O)c2ccc(OC)c([N+](=O)[O-])c2)c1 | -3 | 13 | -8 | 13* | 0 | 1
Cc1ccc(S(=O)(=O)N(C)C[C@@H]2Oc3ccc(NS(=O)(=O)c4ccccc4)cc3CC(=O)N([C@@H](C)CO)C[C@H]2C)cc1 | 2 | 14 | -2 | 10* | 5 | 5
CCCCN(CCCC)S(=O)(=O)c1ccc(NC(=O)c2cccs2)cc1 | 1 | 16 | -2 | 12* | 32* | 16*
COc1ccccc1NC(=O)CN1CCN(CC(=O)Nc2ccc(F)cc2F)CC1 | 3 | -2 | 2 | -7 | nt | nt
O=C(/C=C/c1ccccc1Cl)Nc1cccc(O)c1 | -8 | 6 | -5 | 9.2* | 2 | 4
Nc1[nH]c(C(=O)c2ccc(Br)cc2)c(-c2ccccn2)c1C(=O)NCCc1c[nH]c2ccccc12 | -10 | 17 | -8 | 8.8* | 15 | 12*
CCOc1ccc(NC(=O)CN(C)C(=O)c2cn(-c3ccc(C)cc3)nc2-c2cccc(OC)c2)cc1OCC | -4 | 9 | -2 | 14* | 34* | 18*
Cn1ncc([N+](=O)[O-])c1C(=O)N1CCCCCC1 | -1 | -1 | 3 | -7 | nt | nt
Cc1ccc([C@H]2C[C@@H](O)[C@H](n3cc(-c4ccc(F)cc4)nn3)CN2C(=O)C2CCCCC2)cc1 | -4 | 12 | -3 | 10* | 29* | 15*
Cc1cc(C)c2sc(N(CCN(C)C)C(=O)c3ccc4ccccc4c3)nc2c1 | -21 | 3 | -6 | 10* | 8 | 8
O=[N+]([O-])c1ccccc1C=Nn1c(-c2cc(-c3ccccc3)n[nH]2)n[nH]c1=S | 1 | -8 | -14 | -3 | nt | nt
CCCCOCCCNC(=S)Nc1ccc(S(=O)(=O)N2CCOCC2)cc1 | -2 | 11 | 3 | 2 | nt | nt
Cc1cc(C)nc(NC(=O)CSc2nc3ccccc3s2)n1 | 1 | -3 | -6 | -3 | nt | nt
[O-][n+]1c2ccccc2cc2ccccc21 | -3 | i | 3 | -262 | nt | nt
O=S1(=O)N[C@H](Cc2ccccc2)COc2cccc(N3CCCCC3)c21 | 1 | 0 | -1 | 0 | nt | nt
O=C(c1ccc(C(F)(F)F)cc1)N1CCC(=O)N([C@H](COCc2ccc(Cl)cc2)Cc2ccccc2)CC1 | 0 | 13 | -4 | 6 | nt | nt
COC(=O)[C@@]12C[C@@H](CC(=O)NCc3cccc4ccccc34)C(=O)N(Cc3ccc4c(c3)OCO4)C1=CCC(C)(C)C2 | -5 | 18 | -6 | 8.9* | 20* | 12*
COc1ccc2c(c1)NC(=O)[C@@]2(CCN1C(=O)c2ccccc2C1=O)c1[nH]c2ccccc2c1CCN1C(=O)c2ccccc2C1=O | -7 | 11 | -3 | 3 | nt | nt
Cc1cc(NC(=O)CCSc2ccccc2)ccc1Br | 2 | 19 | 0 | 9.2* | 22* | 14*
Cc1ccc(N(C)S(=O)(=O)c2cccc(C(=O)N3CCN(Cc4ccccc4)CC3)c2)cc1 | 0 | 16 | 1 | 9.3* | 12 | 6
Nc1[nH]c(C(=O)c2ccccc2)c(-c2cccnc2)c1C(=O)NC1CCCCC1 | -1 | -4 | -2 | -5 | nt | nt
Cc1ccc(CNC(=O)C2CCCCN2S(=O)(=O)c2ccccc2)cc1 (centres undefined) | 0 | 3 | 0 | 3 | nt | nt
O=C(CSc1nc2ccc(NC(=O)c3ccccc3C(=O)O)cc2s1)Nc1ccc(F)c([N+](=O)[O-])c1 | -1 | 19 | -2 | 9.3* | -2 | 2
OCCOCCn1c(C2CCCN2c2nc(-c3ccc(F)cc3)cs2)nc2cc(C(F)(F)F)ccc21 (centres undefined) | -1 | 12 | -2 | 9.9* | 7 | 7
O=C(OC1CCCCC1)c1ccc(NC(=O)c2ccco2)cc1 | -1 | 19 | -9 | 12* | 21* | 12*
SMILES | GC-A act | ADAM10 inh | GC-B act | ADAM17 inh | ADAM10 ctr | ADAM17 confirm
CC(C)(C)S(=O)N1Cc2ccc(CO)cc2[C@@H]1CCO (some centres undefined) | 2 | 7 | -1 | 3 | nt | nt
COc1ccc(COc2cc(-c3cccc(OC)c3)nc3ccc(NC(=O)c4ccc(C)cc4)cc23)cc1 | 24 | -21 | 26 | -8 | nt | nt
CN(C)c1cccc(Nc2ccc(-c3ccc(OC(F)(F)F)cc3)cn2)c1 | -2 | -12 | -3 | -5 | nt | nt
CC(C)=CCc1c2c(c3occ(-c4ccc(O)cc4)c(=O)c3c1O)C=CC(C)(C)O2 | -15 | 19 | -10 | 9.5* | 21* | 15*
CC(C)COc1cccc(C(=O)Nc2ccc(S(=O)(=O)N3CCOCC3)cc2)c1 | -1 | 14 | 1 | 9.1* | 27* | 17*
COc1ccc(O)c(/C=N/NC(=O)c2ccc(CSc3nc(C)cc(C)n3)cc2)c1 | 3 | 19 | 3 | 14* | 10 | 9.5*
CC1(C(=O)NCc2ccco2)Cc2c(-c3ccc(C(N)=O)cc3)ccnc2O1 (centres undefined) | -2 | -3 | 2 | -7 | nt | nt
COc1ccccc1NC(=O)Nc1nc(CC(=O)N2CCN(c3ccc(F)cc3)CC2)cs1 | 0 | 5 | 3 | 9.8* | 24* | 16*
CCn1cc(C(=O)NCCN(C)C)c(=O)c2cc(F)c(N3CCN(C)CC3)cc21 | 1 | -162 | 5 | -60 | nt | nt
Cc1ccc(-c2nc3ccccn3c2Nc2ccccc2)o1 | -17 | i | 12 | i | nt | nt
Cc1cc(C)nc(NS(=O)(=O)c2ccc(NC(=O)C3(c4ccc([N+](=O)[O-])cc4)CCCC3)cc2)n1 | -4 | 0 | 0 | 0 | nt | nt
O=C(NC1CCCCCCC1)c1c(O)c2ccccc2[nH]c1=O | -5 | 3 | 5 | 9.4* | -6 | 1
CS(=O)(=O)c1ccc(Nc2nc(C(N)CCc3ccccc3)cs2)cc1 (centres undefined) | -8 | -23 | -6 | -7 | nt | nt
O=C(O)c1cccc(C(=O)O)c1S(=O)Cc1ccccc1 (centres undefined) | 3 | -9 | 2 | -2 | nt | nt
CCOC(=O)CN(C(=O)CSc1nnc(COc2ccc(OC)cc2)n1CC)c1ccccc1 | -8 | 9 | -6 | -3 | nt | nt
Clc1cccc(/C=N/N2CCN(Cc3ccccc3)CC2)c1 | 4 | 2 | -2 | -2 | nt | nt
Nc1ccc2nc(CCCCCCCCc3nc4ccc(N)cc4[nH]3)[nH]c2c1 | -8 | 11 | -5 | 13* | 4 | 3
COc1ccccc1NS(=O)(=O)c1ccc2oc(SCc3ccc(F)cc3)nc2c1 | -8 | -6 | -1 | -4 | nt | nt
CCOC(=O)C1=C(C(=O)OCC)C2N(Cc3ccc(C#N)cc3)c3ccccc3[C@@]23C[C@@H](C(=O)OC)N(S(=O)(=O)c2ccc(OC)cc2)C3=N1 (some centres undefined) | -2 | 16 | 4 | 12* | 19 | 12*
CC(C)Oc1ccc(-c2csc(N3CCC(C(N)=O)CC3)n2)cc1 | -1 | -1 | -1 | -4 | nt | nt
